Results on 5 molecules are retold here after PubChem BioAssay.

SMILES strings stand for the structures. Calls of active or inactive are those of the source.

For assay [1], the system named is Plasmodium falciparum Sir2 (PF13_0152, Sir2A). Nature of the assay: Plasmodium falciparum Sir2A binding compounds – biochemical, small-molecule microarray, 635 nm fluorescence, primary screen (AID 1098).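 Also: score merges spot fluorescence intensity with its signal-to-noise ratio.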 The following applies: fluorescence 635 nm, higher = more signal.
Assay [2] can be described thus: probe aDKK1 binding to arrayed compounds – biochemical, biotinylated probe, 635/667 nm fluorescence, primary screen (AID 1099).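 Also: score merges 667nm spot fluorescence with signal to noise across triplicate slides.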 The following applies: small-molecule microarray, higher = more signal.
Assay [3] in a line: probe aCHRDL2 binding to arrayed compounds – biochemical, biotinylated probe, 635/667 nm fluorescence, primary screen (AID 1100). Conditions: small-molecule microarray, higher = more signal.
A short description of assay [4]: change in splice reporter luminescence, either direction, cell-based, HEK293, spliceosome inhibition project, primary screen (AID 1101).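 Also: HEK293 cells carrying a splicing-competent luciferase reporter gene; test concentration not given here.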 The following applies: HEK293 splicing luciferase reporter, 24 h, higher = more signal, called active from +8 up or from −8 down.
Assay [5] addresses Fibroblast growth factor 10 (Homo sapiens) (UniProt O15520). Nature of the assay: compounds binding fibroblast growth factor 10 – biochemical, small-molecule microarray, 635 nm fluorescence, primary screen (AID 1102). The following applies: FGF10 binding, fluorescence 635 nm, higher = more signal.
For assay [6], the system named is glycogen synthase kinase-3 (GSK3A per assay name; protocol says GSK3B). Nature of the assay: compounds binding glycogen synthase kinase-3 – biochemical, small-molecule microarray, 635 nm fluorescence, GSK3A, primary screen (AID 1103). Also: the record names both GSK3A and GSK3B. Conditions: fluorescence 635 nm, higher = more signal.
For assay [7], the target named is Epidermal growth factor receptor (Homo sapiens) (UniProt P00533). Nature of the assay: compounds binding epidermal growth factor receptor – biochemical, small-molecule microarray, 635 nm fluorescence, primary screen (AID 1104).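 Also: score merges 667 nm emission intensity with spot signal to noise over triplicate slides.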 Conditions: EGFR binding, higher = more signal.
Epidermal growth factor receptor (Homo sapiens), sequence (P00533 whole entry, looked up): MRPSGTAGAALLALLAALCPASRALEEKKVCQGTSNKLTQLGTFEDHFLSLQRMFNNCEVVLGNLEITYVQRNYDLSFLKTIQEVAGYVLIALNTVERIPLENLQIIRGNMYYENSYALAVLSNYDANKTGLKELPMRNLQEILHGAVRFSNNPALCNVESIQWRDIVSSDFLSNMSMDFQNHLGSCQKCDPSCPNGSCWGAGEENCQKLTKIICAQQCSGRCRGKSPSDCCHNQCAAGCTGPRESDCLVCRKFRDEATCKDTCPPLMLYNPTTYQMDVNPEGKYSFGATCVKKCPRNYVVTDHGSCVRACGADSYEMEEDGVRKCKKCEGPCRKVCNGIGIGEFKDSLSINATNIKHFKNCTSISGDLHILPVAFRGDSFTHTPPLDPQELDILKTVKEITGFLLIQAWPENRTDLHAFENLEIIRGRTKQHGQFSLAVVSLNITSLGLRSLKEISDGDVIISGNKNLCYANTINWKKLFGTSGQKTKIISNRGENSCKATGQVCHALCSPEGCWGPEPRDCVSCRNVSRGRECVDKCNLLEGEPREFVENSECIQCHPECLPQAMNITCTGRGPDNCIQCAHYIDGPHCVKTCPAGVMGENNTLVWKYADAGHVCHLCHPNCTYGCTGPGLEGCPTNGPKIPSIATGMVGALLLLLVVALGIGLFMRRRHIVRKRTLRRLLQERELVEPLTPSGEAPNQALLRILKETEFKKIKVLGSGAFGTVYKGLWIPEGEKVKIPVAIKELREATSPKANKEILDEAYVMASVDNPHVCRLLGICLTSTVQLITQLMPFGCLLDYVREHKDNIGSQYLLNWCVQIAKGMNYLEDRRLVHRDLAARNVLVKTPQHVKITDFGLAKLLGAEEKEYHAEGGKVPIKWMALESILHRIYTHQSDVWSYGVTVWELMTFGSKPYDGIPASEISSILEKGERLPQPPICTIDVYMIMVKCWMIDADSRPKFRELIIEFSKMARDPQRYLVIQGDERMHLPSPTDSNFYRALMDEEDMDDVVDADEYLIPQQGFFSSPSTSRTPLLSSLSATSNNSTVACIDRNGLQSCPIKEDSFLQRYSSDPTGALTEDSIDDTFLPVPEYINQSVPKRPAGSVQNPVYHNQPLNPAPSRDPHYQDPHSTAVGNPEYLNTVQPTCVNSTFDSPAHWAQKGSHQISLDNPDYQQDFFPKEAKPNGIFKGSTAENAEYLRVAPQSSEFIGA
The target of assay [8] is Follistatin-related protein 3 (Homo sapiens) (UniProt O95633). Nature of the assay: compounds binding follistatin-related protein 3 – biochemical, small-molecule microarray, 635 nm fluorescence, primary screen (AID 1105).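 Also: score merges emission near 667 nm and signal to noise per printed spot across three slides.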 The following applies: FSTL3 binding, higher = more signal.
Follistatin-related protein 3 (Homo sapiens), sequence (O95633 whole entry, looked up): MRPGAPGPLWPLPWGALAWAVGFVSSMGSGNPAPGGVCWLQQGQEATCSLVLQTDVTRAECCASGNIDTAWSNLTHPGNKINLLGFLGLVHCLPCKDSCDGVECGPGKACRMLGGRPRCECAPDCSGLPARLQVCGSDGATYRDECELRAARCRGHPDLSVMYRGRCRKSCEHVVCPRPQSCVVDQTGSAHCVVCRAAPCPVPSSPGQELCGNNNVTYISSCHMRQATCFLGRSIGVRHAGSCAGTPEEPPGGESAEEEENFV
Assay [9] concerns the target Dickkopf-related protein 1 (Homo sapiens) (UniProt O94907). Nature of the assay: small molecules binding DKK1 protein – biochemical, small-molecule microarray, 635 nm fluorescence scan, primary screen (AID 1106).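 Also: score merges emission near 667 nm with signal to noise over three replicate slides.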 The following applies: higher = more signal.
For assay [10], the system named is Inhibin beta A chain (activin A). Nature of the assay: small molecules binding activin A – biochemical, small-molecule microarray, 635 nm fluorescence scan, primary screen (AID 1107).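 Also: mouse activin A protein probed at 4.33 µg/mL on printed slides; score merges bound-protein fluorescence near 667 nm with spot signal-to-noise.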 Conditions: INHBA, higher = more signal.
In assay [11] the test system is Human papillomavirus type 1a protein E7 (residues 44-93). Nature of the assay: small molecules binding HPV E7 44-93 – biochemical, small-molecule microarray, residues 44-93, 635 nm fluorescence, primary screen (AID 1108).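 Also: E7 fragment applied at 1 µg/mL in TBST for 1 h at 4 C; score combines spot fluorescence with its signal to noise ratio.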 Conditions: fluorescence 635 nm, higher = more signal.
Assay [12] in a line: hepatitis C replication reporter changes, two-sided – Huh7 cells, luciferase reporter, HCV replication inhibitor project, primary screen (AID 1109).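 Also: huh7 hepatoma cells harbouring a luciferase neomycin HCV replicon reporter; luciferase luminescence as measure of HCV replicon replication; test concentration not given here.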 The following applies: Huh7 HCV replicon luciferase reporter, 48 h; higher = more signal.
Assay [13] addresses Left-right determination factor 2 (Homo sapiens) (UniProt O00292). Nature of the assay: small molecules binding LEFTY2 protein – biochemical, small-molecule microarray, 635 nm fluorescence scan, primary screen (AID 1110). Conditions: higher = more signal.
The target of assay [14] is Calmodulin-1 (Homo sapiens) (UniProt P0DP23). Nature of the assay: small molecules binding calmodulin-1 with EGTA – biochemical, small-molecule microarray, Cy5-labelled CALM1, profiling panel (AID 1111).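 Also: labelled calmodulin applied in Tris saline Tween buffer holding calcium plus EGTA and DTT.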 Conditions: Cy5-CALM1 binding fluorescence, higher = more signal.
Assay [15] has the same target. Nature of the assay: small molecules binding Ca-loaded calmodulin-1 – biochemical, small-molecule microarray, Cy5-labelled CALM1, plus calcium, artefact control for SMM control-protein annotation, profiling panel (AID 1112).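 Also: score merges spot fluorescence with signal to noise from triplicate slides.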 The following applies: Cy5-CALM1 binding fluorescence, higher = more signal.
Assay [16] can be described thus: probe aWnt5a binding to arrayed compounds – biochemical, biotinylated probe, 635/667 nm fluorescence, primary screen (AID 1113).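 Also: score merges 667 nm fluorescence intensity with signal-to-noise per printed feature.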 The following applies: small-molecule microarray, higher = more signal.
Assay [17] can be described thus: probe aShh binding to arrayed compounds – biochemical, biotinylated probe, 635/667 nm fluorescence, primary screen (AID 1114).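 Also: probe is biotin-labelled aShh protein from a stem cell growth factor screen; measures binding of labelled protein to compounds printed on the slide; score merges feature fluorescence at 667 nm with signal-to-noise.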 Conditions: small-molecule microarray, higher = more signal.
The nature of assay [18]: probe aNog binding to arrayed compounds – biochemical, biotinylated probe, 635/667 nm fluorescence, primary screen (AID 1115).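 Also: probe is biotinylated aNog protein used at 0.15 µg/mL for 1 h at 4 C; z-score combines 667 nm fluorescence of each spot with its signal to noise.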 The following applies: small-molecule microarray, higher = more signal.
For assay [19], the target named is Torsin-1A-interacting protein 1 (Homo sapiens) (UniProt Q5JTV8). Nature of the assay: compound microarray binding of lysate hLAP1 – cell lysate, small-molecule microarray, COS7 lysate, 635/667 nm fluorescence, primary screen (AID 1116). The following applies: 635 nm fluorescence, higher = more signal.
Torsin-1A-interacting protein 1 (Homo sapiens), sequence (Q5JTV8 whole entry, looked up): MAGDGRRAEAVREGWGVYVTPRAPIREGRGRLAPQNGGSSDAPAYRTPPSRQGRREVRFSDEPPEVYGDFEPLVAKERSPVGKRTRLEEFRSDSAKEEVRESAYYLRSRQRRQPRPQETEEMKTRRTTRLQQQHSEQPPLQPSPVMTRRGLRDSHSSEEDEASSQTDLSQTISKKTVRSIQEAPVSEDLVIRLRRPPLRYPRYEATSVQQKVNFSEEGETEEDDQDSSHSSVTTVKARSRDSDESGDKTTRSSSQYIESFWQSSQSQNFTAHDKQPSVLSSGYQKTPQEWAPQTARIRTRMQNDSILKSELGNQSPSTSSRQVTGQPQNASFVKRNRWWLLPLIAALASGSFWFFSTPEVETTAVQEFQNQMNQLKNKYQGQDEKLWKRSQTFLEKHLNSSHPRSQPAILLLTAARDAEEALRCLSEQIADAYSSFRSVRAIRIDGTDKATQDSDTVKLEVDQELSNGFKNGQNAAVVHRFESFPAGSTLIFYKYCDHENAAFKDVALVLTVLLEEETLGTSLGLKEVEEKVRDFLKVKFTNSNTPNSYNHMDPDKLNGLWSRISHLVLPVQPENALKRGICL
The target in assay [20] is Alpha-bungarotoxin (Bungarus multicinctus) (UniProt P60615). Nature of the assay: compounds binding labelled alpha-BTX control protein – biochemical, small-molecule microarray, Alexa647 label, 635/667 nm fluorescence, artefact control for SMM control protein annotation, profiling panel (AID 1117). Conditions: alpha-BTX-A647 binding fluorescence, higher = more signal.
Alpha-bungarotoxin (Bungarus multicinctus), sequence (P60615 whole entry, looked up): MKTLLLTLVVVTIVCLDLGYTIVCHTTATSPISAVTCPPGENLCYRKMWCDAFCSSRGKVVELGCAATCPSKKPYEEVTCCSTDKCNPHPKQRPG

Fibroblast growth factor 10 (Homo sapiens), sequence (O15520 whole entry, looked up): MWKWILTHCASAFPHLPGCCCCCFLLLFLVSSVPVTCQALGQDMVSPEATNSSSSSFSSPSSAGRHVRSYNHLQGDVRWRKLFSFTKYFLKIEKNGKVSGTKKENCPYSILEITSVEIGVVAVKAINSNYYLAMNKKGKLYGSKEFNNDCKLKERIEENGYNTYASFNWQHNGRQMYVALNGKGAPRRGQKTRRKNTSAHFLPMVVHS
Dickkopf-related protein 1 (Homo sapiens), sequence (O94907 whole entry, looked up): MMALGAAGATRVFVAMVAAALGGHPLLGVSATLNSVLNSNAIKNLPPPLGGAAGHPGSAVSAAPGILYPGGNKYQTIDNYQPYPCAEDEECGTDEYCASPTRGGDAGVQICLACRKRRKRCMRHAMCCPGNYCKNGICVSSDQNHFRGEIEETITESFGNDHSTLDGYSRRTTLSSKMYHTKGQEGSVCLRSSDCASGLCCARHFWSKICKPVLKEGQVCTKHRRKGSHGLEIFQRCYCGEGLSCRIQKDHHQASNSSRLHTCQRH
Left-right determination factor 2 (Homo sapiens), sequence (O00292 whole entry, looked up): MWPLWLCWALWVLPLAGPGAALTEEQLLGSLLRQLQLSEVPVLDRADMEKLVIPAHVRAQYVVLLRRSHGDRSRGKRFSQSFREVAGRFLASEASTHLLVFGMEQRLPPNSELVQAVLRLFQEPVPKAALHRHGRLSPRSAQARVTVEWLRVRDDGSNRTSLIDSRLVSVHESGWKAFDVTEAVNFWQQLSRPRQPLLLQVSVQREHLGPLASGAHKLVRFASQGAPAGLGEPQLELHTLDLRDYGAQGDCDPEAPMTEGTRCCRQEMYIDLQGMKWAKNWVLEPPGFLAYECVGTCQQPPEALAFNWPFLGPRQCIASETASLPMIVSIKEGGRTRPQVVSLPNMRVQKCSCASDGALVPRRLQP

Consider `C[C@]1(C(=O)O)c2ccccc2C(=O)N(Cc2cc(C(F)(F)F)cc(C(F)(F)F)c2)[C@H]1c1ccc(CO)cc1`, for which the composite z-score in assay [1] is -0.822; in assay [2], 0.324; in assay [3] it was 0.55; in assay [5], -0.04; in [6], -0.25; in [7], -0.641. For the same molecule, the composite z-score in [8] was 0.142; in assay [9], 0.123; in [10] it was 0.41; in assay [11] it was 0.966; in assay [13], -0.255; in assay [14], -0.076. Moreover, the composite z-score in assay [15] was -1.16; in assay [16], -0.145; in [17], -0.214; in assay [18], 0.081; in assay [19] it was -0.0827; in assay [20] it was 0.764. Moreover, the z-score in assay [4] is 0.487 (inactive); in assay [12] it was 1.07.

Take `CN(C)C(=O)[C@]1(CCS(=O)(=O)c2ccccc2)N=C(c2ccc(OCCCO)cc2)O[C@@H]1c1ccccc1CN=[N+]=[N-]`: the composite z-score was 1.45 in [1]; -0.326 in assay [2]; 0.32 in assay [3]; 1.26 in assay [5]; 1.24 in [6]; -0.126 in assay [7]. In addition, the composite z-score was 0.425 in assay [8]; -0.142 in assay [9]; 0.869 in assay [10]; 0.924 in [11]; -0.0755 in assay [13]; 1.98 in [14]. Besides, the composite z-score in [15] was 0.68; in assay [16], 0.0215; in assay [17], -0.0891; in [18], 0.463; in [19] it was 1.48; in [20], 1.71. Besides, the results for the z-score in assay [4] and in assay [12] were -0.153 (inactive) and -2.39, respectively.

On to `CO[C@H]1O[C@H](CO)[C@@H](OC(=O)Nc2ccccc2)[C@@H]2OC(=O)[C@@H](Cc3ccccc3)C/C=C/C[C@H](Cc3ccccc3)C(=O)O[C@@H]12`, for which the composite z-score is 1.46 in assay [1]; -0.172 in [2]; -0.0203 in assay [3]; 0.73 in assay [5]; 0.107 in assay [6]; -0.191 in [7]. The composite z-score in [8] is 0.094; in [9], 0.206; in assay [10], 0.983; in assay [11] it was 0.779; in assay [13] it was -0.152; in [14] it was -0.0442. Further, the composite z-score was -0.845 in assay [15]; -0.0721 in [16]; -0.154 in [17]; -0.125 in assay [18]; 0.235 in [19]; 0.224 in assay [20]. Further, the z-score was 0.0457 (inactive) in assay [4] and -0.897 in assay [12].

With `C=CCNC(=O)[C@@H]1[C@H]2C(=O)O[C@H](c3ccccc3)[C@H](c3ccccc3)N2[C@H](c2ccc(O)cc2)[C@@]12C(=O)Nc1ccc(C#CC3=CCCCC3)cc12`, the composite z-score in assay [1] is 1.6; in assay [2] it was 0.582; in [3], -0.228; in assay [5], 1.24; in [6], 0.887; in [7] it was 0.494. Moreover, the composite z-score is 0.79 in assay [8]; 0.626 in assay [9]; 0.406 in assay [10]; 1.44 in [11]; 0.385 in [13]; 1.1 in [14]. Moreover, the composite z-score in assay [15] is 0.683; in assay [16], 0.171; in assay [17], 1.85; in [18] it was 2.03; in assay [19], 1.58; in assay [20] it was 1.9. The z-score in assay [4] was -0.258 (inactive); in assay [12], -2.61.

Turning to `CN1C(=O)C2C=CC(C(O)c3cccs3)N(N(c3ccccc3)c3ccccc3)C2C1=O` (stereo not given), the composite z-score in [1] was 0.82; in [2], 0.0508; in [3] it was 0.66; in assay [5] it was 0.347; in assay [6] it was 0.347; in assay [7], -0.665. Moreover, the composite z-score was 0.602 in assay [8]; -0.351 in [9]; 1.27 in assay [10]; 1.28 in assay [11]; -0.632 in [13]; 1.07 in [14]. Besides, the composite z-score was 0.831 in assay [15]; 0.143 in assay [16]; 0.131 in [17]; -0.267 in assay [18]; 0.713 in assay [19]; 1.79 in assay [20]. Moreover, the z-score in assay [4] is 2.04 (inactive); in [12], 0.053.
